Each structure is given as a SMILES string. Inconclusive results are not listed. Active and inactive are the calls of the source. Calls follow the shape of the dose curve; as a rule, active = well fitted inhibition curve with a large enough effect; inconclusive = small, poorly fitted or top-dose-only effect; inactive = flat fitted curve, though single readings scatter.
Potency is read from the fitted curve at half-maximal effect.

The assay deals with Ferritin light chain (Equus caballus) (UniProt P02791). In words: Confirmation Assay for Identification of Novel General Anesthetics. Also: nearly all actives have a fitted effect of over 40% in size. The conditions noted are these: apoferritin 1-aminoanthracene fluorescence displacement. The text has this: Anesthetic development has remained a largely empirical process. There are growing concerns about the cognitive effects of known general anesthetics and acceleration of the onset of neurodegenerative disease. The compounds' toxicity and multiple specific binding targets in the mammalian brain [4] has made them less attractive as drug leads. In this assay, a GABAergic mimetic model system, apoferritin and a profluorescent 1-aminoanthracene ligand (1-AMA), was used to construct a competitive binding assay for identification of novel general anesthetics. The assay was validated for 1-AMA using other known anesthetics, such as isoflurane (CID:3763) and propofol (CID: 4943), [6]. This particular BioAssay is a confirmation of followup compounds from primary screen AID:485281.
Sequence of Ferritin light chain (Equus caballus) (P02791 2-175 limits assumed): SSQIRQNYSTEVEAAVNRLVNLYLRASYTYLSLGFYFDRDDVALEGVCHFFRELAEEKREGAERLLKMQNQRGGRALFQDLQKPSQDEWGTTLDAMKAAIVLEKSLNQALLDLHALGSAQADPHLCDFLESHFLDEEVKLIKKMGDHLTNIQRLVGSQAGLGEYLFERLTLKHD
[1] S.L. Bianchi, T. Tran, C. Liu, S. Lin, Y. Li, J.M. Keller, R.G. Eckenhoff, and M.F. Eckenhoff, Brain and behavior changes in 12-month-old Tg2576 and nontransgenic mice exposed to anesthetics. Neurobiol Aging 29 (2008) 1002-10.
[2] Z. Xie, Y. Dong, U. Maeda, R.D. Moir, W. Xia, D.J. Culley, G. Crosby, and R.E. Tanzi, The inhalation anesthetic isoflurane induces a vicious cycle of apoptosis and amyloid beta-protein accumulation. J Neurosci 27 (2007) 1247-54.
[3] P. Honegger, and J.M. Matthieu, Selective toxicity of the general anesthetic propofol for GABAergic neurons in rat brain cell cultures. J Neurosci Res 45 (1996) 631-6.
[4] M.F. Eckenhoff, K. Chan, and R.G. Eckenhoff, Multiple specific binding targets for inhaled anesthetics in the mammalian brain. J Pharmacol Exp Ther 300 (2002) 172-9.
[5] C.A. Butts, J. Xi, G. Brannigan, A.A. Saad, S.P. Venkatachalan, R.A. Pearce, M.L. Klein, R.G. Eckenhoff, and I.J. Dmochowski, Identification of a fluorescent general anesthetic, 1-aminoanthracene. Proc Natl Acad Sci U S A 106 (2009) 6501-6.
[6] W.A. Lea, J. Xi, A. Jadhav, L. Lu, C.P. Austin, A. Simeonov, and R.G. Eckenhoff, A high-throughput approach for identification of novel general anesthetics. PLoS One 4 (2009) e7150.
Source: NIH Chemical Genomics Center [NCGC]
Assay Submitter: Roderic Eckenhoff, University of Pennsylvania
Screening Center PI: Christopher P. Austin, NIH
Probe Development: NIH Chemical Genomics Center [NCGC]
Three uL of reagents (free 1-AMA (50% saturated solution of 1-aminoanthracene
in PBS) in columns 3, 4 as negative control and 1-AMA/apoferritin mixture (10 uM horse-spleen apoferritin in 50% saturated 1-aminoanthracene in PBS) in columns 1, 2, 5-48) was dispensed into 1536-well Greiner black assay plates. Compounds (23 nL) were transferred via Kalypsys pintool equipped with 1,536-pin array (10 nL slotted pins, V&P Scientific, San Diego, CA). Titration of the positive control, propofol, were delivered via pin transfer from separate control plates to the 2nd column of each assay plate. The starting concentration of the control, dissolved in DMSO, was at 160 mM, followed by two-fold dilution points in duplicate, for a total of 16 concentrations. The plates were incubated for 10 min at room temperature, and then read on an EnVision HTS multilabel reader (Perkin-Elmer, Waltham, MA) (end point read, 3 min/plate) using Fura2 BFP excitation filter (380 nm, bandwidth 10 nm) and fluorescein emission filter (535 nm, bandwidth 25 nm) set. A LANCE/DELFIA dichroic mirror with a cutoff wavelength at 400 nm was used to maximize signal accuracy and strength. Vehicle-only plates, with DMSO being pin-transferred to the entire column 5-48 compound area, were inserted uniformly at the beginning and the end of each library in order to monitor for and record any shifts in the background. Activity was computed as the normalized fluorescence response relative to free 1-AMA and 1-AMA/apoferritin complex values. Concentration-effect relationships were derived by using curve fitting algorithms developed in-house (http://ncgc.nih.gov/pub/openhts/). […]
With `COc1cccc(C(=O)COC(=O)CCC(=O)c2ccccc2)c1`, the Potency was 7.94 µM (active).

For the compound `O=C(COC(=O)/C=C/c1ccccc1Cl)NC1CCCCCC1`, the Potency is 6.31 µM (active).

For `O=C(CCl)Nc1ccc(N2CCCCCC2)cc1`, the Potency was 15.8 µM (active).

Take `COc1cccc(NC(=O)Nc2nc(SC(C)(C)C)ns2)c1`: the Potency is 10 µM (active).

Take `O=c1c2ccccc2nnn1Cc1ccccc1Cl`: the Potency is 15.8 µM (active).

As for `Cc1cc(C)n2nc(CC(=O)NC3CCCC(C)C3C)nc2n1` (stereo not given), the Potency is 15.8 µM (active).

Consider `Cc1ccccc1CSCC(=O)N/N=C/c1cccs1`, for which the Potency is 15.8 µM (active).

In the case of `O=C(CCNc1cccc(Cl)c1)c1cccs1`, the Potency was 17.8 µM (active).

Take `Cc1ccc(CNC(=O)c2nnn(-c3cccc(C)c3)c2N)cc1`: the Potency was 17.8 µM (active).

Turning to `Cc1csc(SCC(=O)NC23CC4CC(CC(C4)C2)C3)n1`, the Potency was 15.8 µM (active).

For the compound `CCN(CC)S(=O)(=O)c1ccc(C)c(C)c1`, the Potency was 22.4 µM (active).

As for `O=C(NC12CC3CC(CC(C3)C1)C2)c1ccco1`, the Potency was 14.1 µM (active).

In the case of `O=C(CCNc1cccc(Cl)c1)c1ccco1`, the Potency was 31.6 µM (active).

With `O=C(Nc1nccs1)c1csc2c1CCCC2`, the Potency is 8.91 µM (active).

Regarding `O=C(COc1ccccc1)N1CCCCCCC1`, the Potency is 12.6 µM (active).

`CC1(C)CC(=O)c2c(noc2-c2ccccc2)C1`: the Potency is 17.8 µM (active).

On to `O=C1CC2(CCCC2)CC(=O)N1c1ccccc1`, for which the Potency was 15.8 µM (active).

Consider `COc1ccc(-c2ccc(=O)n(CC(=O)NCc3ccco3)n2)cc1`, for which the Potency is 14.1 µM (active).

Turning to `O=C(Oc1cccc(O)c1)C1CCCCC1`, the Potency was 11.2 µM (active).

Turning to `CC1Cc2ccccc2N1C(=O)CSc1nnnn1C` (stereo not given), the Potency was 28.2 µM (active).

On to `O=C(CC1SCCNC1=O)Nc1ccc(Cl)c(Cl)c1` (stereo not given), for which the Potency is 20 µM (active).

For `C/C(=N\Nc1ccc(F)cc1F)c1cccs1`, the Potency is 11.2 µM (active).

In the case of `Cc1cccc(C(=O)N2CCCCCC2)c1`, the Potency is 22.4 µM (active).

Regarding `O=c1[nH]cnc2sc3c(c12)CCCCC3`, the Potency is 15.8 µM (active).

Take `O=C(Nc1cccc(Cl)c1)C1COc2ccccc2O1` (stereo not given): the Potency was 14.1 µM (active).

Take `Cc1cc(C)n2nc(CC(=O)NC3CCCCCCC3)nc2n1`: the Potency is 10 µM (active).

Consider `CC1=CCC2C(=O)N(c3ccc(C)cc3)C(=O)C2C1` (stereo not given), for which the Potency was 10 µM (active).

For the compound `O=C(COC(=O)C(O)c1ccccc1)NC12CC3CC(CC(C3)C1)C2` (stereo not given), the Potency was 12.6 µM (active).

Take `O=C(Cc1cccc2ccccc12)N1CCCc2ccccc21`: the Potency is 17.8 µM (active).

Take `Nc1nc(-c2ccc3c(c2)CCCC3)cs1`: the Potency was 28.2 µM (active).

For `CC(NC(=O)COC(=O)Cc1ccsc1)C1CC2CCC1C2` (stereo not given), the Potency was 31.6 µM (active).

In the case of `O=c1cc(C23CC4CC(CC(C4)C2)C3)[nH][nH]1`, the Potency is 12.6 µM (active).

On to `Cc1ccc(NCc2ccccc2O)cc1`, for which the Potency was 14.1 µM (active).

With `Cc1cc(NS(=O)(=O)N(C)C)ccc1C(C)C`, the Potency was 20 µM (active).

In the case of `Cc1cc(C(=O)OCC(=O)N2C(C)CCCC2C)c(C)o1` (stereo not given), the Potency is 14.1 µM (active).

On to `CCC(CC)C(=O)OCC(=O)NC12CC3CC(CC(C3)C1)C2`, for which the Potency was 10 µM (active).

For the compound `O=C(CO/N=C/c1ccc(OC(F)F)cc1)NC1CCCCCC1`, the Potency was 11.2 µM (active).

Regarding `Nc1nc(Cl)cc(NCCc2ccc(O)cc2)n1`, the Potency was 14.1 µM (active).

As to `O=C(CN1CCCC1)Nc1ccc(OCc2ccccc2)cc1`, the Potency is 15.8 µM (active).

`COc1cccc(NS(=O)(=O)c2ccc(Br)s2)c1`: the Potency was 15.8 µM (active).

Source of the values: PubChem BioAssay AID489008 (National Center for Advancing Translational Sciences (NCATS), 2010).
